# Assay results: PubChem BioAssay (Tox21)
# “And” between values parts separate entries of the source, which are not always exact repeats. Equal values may be shown once. Inconclusive results are not listed. Where a call stands in place of a potency, no number is given. More than one record can exist for a structure, and the calls need not agree. The source made the active and inactive calls. The call rests on the fitted dose curve; in most records, active means well fitted curve in the direction sought with a large enough effect in the repeat runs; inconclusive means weak or mixed curves; inactive means no such curve, though single readings can be large; an effect the other way counts as inactive or inconclusive.
# Assays:
# [1] = A CellTox Green Cytotoxicity Assay to monitor cytotoxicity in HEK293 cells - 40 hour (AID 1224871); further: nearly all actives have a fitted effect of over 45% in size; further: potency means the concentration at half of the fitted maximal effect
# Summary of the method: (§1)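 Real-time, in one plate: 600 HEK293 cells/well with dead-cell DNA dye, pinned compound after 5 h, 37 C incubation over 40 h; viable cells give no appreciable fluorescence.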
# [2] = qHTS RealTime-Glo MT Cell Viability Assay in HEK293 cells - 16 hour (AID 1224872); further: nearly all actives have a fitted effect of over 50% in size; further: potency means the concentration at half of the fitted maximal effect
# Summary of the method: (§2)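 Cells + reagent dispensed (600 cells/well, HEK293) → 5 h at 37 C/5% CO2 → 23 nL compound in DMSO pinned → 40 h at 37 C → luminescence read at 0, 8, 16, 24, 32, 40 h.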
# [3] = qHTS RealTime-Glo MT Cell Viability Assay in HepG2 cells - 8 hour (AID 1224873); further: nearly all actives have a fitted effect of over 55% in size
# Summary of the method: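 HepG2 cells (600/well) mixed with RealTime-Glo MT reagent, settled 5 h at 37 C/5% CO2 before compound addition. Nonlytic NanoLuc luminescence from viable-cell prosubstrate reduction read repeatedly during 40 h treatment at 37 C.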
# [4] = A CellTox Green Cytotoxicity Assay to monitor cytotoxicity in HEK293 cells - 24 hour (AID 1224875); further: series mostly up to about 77 µM; nearly all actives have a fitted effect of over 45% in size
# Summary of the method: as §1
# [5] = A CellTox Green Cytotoxicity Assay to monitor cytotoxicity in HepG2 cells - 16 hour (AID 1224876); further: nearly all actives have a fitted effect of over 45% in size
# Summary of the method: (§3)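 Cytotoxicity was tracked as dead-cell DNA fluorescence in HepG2 cells treated with test compounds at 37 C; each time-point value comes from one kinetic series spanning 0, 8, 16, 24, 32 and 40 h.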
# [6] = qHTS RealTime-Glo MT Cell Viability Assay in HepG2 cells - 32 hour (AID 1224877); further: nearly all actives have a fitted effect of over 55% in size
# Summary of the method: (§4)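 Real-time, nonlytic viability: 600 HepG2 cells/well mixed with NanoLuc enzyme plus prosubstrate; 5 h settle, compound (DMSO) added by pintool; luminescence monitored over 40 h at 37 C.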
# [7] = A CellTox Green Cytotoxicity Assay to monitor cytotoxicity in HepG2 cells - 24 hour (AID 1224878); further: nearly all actives have a fitted effect of over 45% in size
# Summary of the method: as §3
# [8] = A CellTox Green Cytotoxicity Assay to monitor cytotoxicity in HepG2 cells - 40 hour (AID 1224879); further: nearly all actives have a fitted effect of over 40% in size; further: potency means the concentration at half of the fitted maximal effect
# Summary of the method: as §3
# [9] = qHTS RealTime-Glo MT Cell Viability Assay in HEK293 cells - 0 hour (AID 1224880)
# Summary of the method: (§5)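 Kinetic, non-lysing viability readout. Seed HEK293 (600/well) with reagent, incubate 5 h at 37 C/5% CO2, pin 23 nL compound in DMSO, incubate at 37 C, read luminescence at 0, 8, 16, 24, 32, 40 h.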
# [10] = A CellTox Green Cytotoxicity Assay to monitor cytotoxicity in HEK293 cells - 32 hour (AID 1224881); further: nearly all actives have a fitted effect of over 40% in size; further: potency means the concentration at half of the fitted maximal effect
# Summary of the method: as §1
# [11] = A CellTox Green Cytotoxicity Assay to monitor cytotoxicity in HepG2 cells - 0 hour (AID 1224882); further: nearly all actives have a fitted effect of over 35% in size
# Summary of the method: as §3
# [12] = A CellTox Green Cytotoxicity Assay to monitor cytotoxicity in HepG2 cells - 32 hour (AID 1224883); further: nearly all actives have a fitted effect of over 50% in size
# Summary of the method: as §3
# [13] = A CellTox Green Cytotoxicity Assay to monitor cytotoxicity in HEK293 cells - 8 hour (AID 1224884); further: nearly all actives have a fitted effect of over 35% in size
# Summary of the method: as §1
# [14] = qHTS RealTime-Glo MT Cell Viability Assay in HepG2 cells - 16 hour (AID 1224885); further: nearly all actives have a fitted effect of over 50% in size
# Summary of the method: as §4
# [15] = qHTS RealTime-Glo MT Cell Viability Assay in HEK293 cells - 24 hour (AID 1224886); further: nearly all actives have a fitted effect of over 50% in size; further: potency means the concentration at half of the fitted maximal effect
# Summary of the method: as §2
# [16] = qHTS RealTime-Glo MT Cell Viability Assay in HEK293 cells - 8 hour (AID 1224887)
# Summary of the method: as §5
# [17] = A CellTox Green Cytotoxicity Assay to monitor cytotoxicity in HEK293 cells - 16 hour (AID 1224888); further: nearly all actives have a fitted effect of over 35% in size
# Summary of the method: as §1
# [18] = qHTS RealTime-Glo MT Cell Viability Assay in HepG2 cells - 0 hour (AID 1224889); further: nearly all actives have a fitted effect of over 50% in size
# Summary of the method: as §4
# [19] = qHTS RealTime-Glo MT Cell Viability Assay in HEK293 cells - 40 hour (AID 1224874); conditions: RealTime-Glo luminescence; max response: stronger effect = lower value; further: nearly all actives have a fitted effect of over 50% in size; further: potency means the concentration at half of the fitted maximal effect
# Summary of the method: as §5
# [20] = A CellTox Green Cytotoxicity Assay to monitor cytotoxicity in HepG2 cells - 8 hour (AID 1224890); further: nearly all actives have a fitted effect of over 45% in size
# Summary of the method: as §3
compound,measurement,setting,value
COCCOCCO,Potency,[1],inactive
same,Potency,[2],inactive
same,Potency,[3],inactive
same,Potency,[4],inactive
same,Potency,[5],inactive
same,Potency,[6],inactive
same,Potency,[7],inactive
same,Potency,[8],inactive
same,Potency,[9],inactive
same,Potency,[10],inactive
same,Potency,[11],inactive
same,Potency,[12],inactive
same,Potency,[13],inactive
same,Potency,[14],inactive
same,Potency,[15],inactive
same,Potency,[16],inactive
same,Potency,[17],inactive
same,Potency,[18],inactive
O=C(OC1CCCCC1)c1ccccc1C(=O)OC1CCCCC1,Potency,[1],inactive
same,Potency,[2],inactive
same,Potency,[3],inactive
same,max response,[19],-29.8% (inactive)
same,Potency,[4],inactive
same,Potency,[5],inactive
same,Potency,[7],inactive
same,Potency,[8],inactive
same,Potency,[9],inactive
same,Potency,[10],inactive
same,Potency,[11],inactive
same,Potency,[12],inactive
same,Potency,[13],inactive
same,Potency,[14],inactive
same,Potency,[15],inactive
same,Potency,[16],inactive
same,Potency,[17],inactive
same,Potency,[20],inactive
CCOP(=O)(OCC)Oc1ccc([N+](=O)[O-])cc1,Potency,[1],inactive
same,Potency,[2],inactive
same,Potency,[3],inactive
same,Potency,[4],inactive
same,Potency,[5],inactive
same,Potency,[6],inactive
same,Potency,[7],inactive
same,Potency,[8],inactive
same,Potency,[9],inactive
same,Potency,[10],inactive
same,Potency,[11],inactive
same,Potency,[12],inactive
same,Potency,[14],inactive
same,Potency,[15],inactive
same,Potency,[16],inactive
same,Potency,[17],inactive
same,Potency,[18],inactive
same,Potency,[20],inactive
Brc1ccc(Oc2ccccc2)cc1,Potency,[1],44.7 µM (active) and 21.9 µM (active)
same,Potency,[2],inactive
same,Potency,[3],inactive
same,max response,[19],1.37% (inactive) and 1.64% (inactive)
same,Potency,[5],inactive
same,Potency,[7],inactive
same,Potency,[8],inactive
same,Potency,[9],inactive
same,Potency,[10],50.2 µM (active) and 21.9 µM (active)
same,Potency,[11],inactive
same,Potency,[12],inactive
same,Potency,[13],inactive
same,Potency,[14],inactive
same,Potency,[15],inactive
same,Potency,[16],inactive
same,Potency,[17],inactive
same,Potency,[18],inactive
same,Potency,[20],inactive
C=CCN1CC[C@]23c4c5ccc(O)c4O[C@H]2C(=O)CC[C@@]3(O)[C@H]1C5,Potency,[1],inactive
same,Potency,[2],inactive
same,max response,[19],-0.323% (inactive)
same,Potency,[4],inactive
same,Potency,[5],inactive
same,Potency,[6],inactive
same,Potency,[7],inactive
same,Potency,[8],inactive
same,Potency,[9],inactive
same,Potency,[10],inactive
same,Potency,[11],inactive
same,Potency,[12],inactive
same,Potency,[13],inactive
same,Potency,[14],inactive
same,Potency,[15],inactive
same,Potency,[16],inactive
same,Potency,[17],inactive
same,Potency,[18],inactive
same,Potency,[20],inactive
O=C(N[C@H](c1ccccc1)[C@@H]1CN2CCC1CC2)c1c(Cl)ccc(C(F)(F)F)c1Cl,Potency,[1],78.8 µM (active)
same,Potency,[2],78.8 µM (active)
same,Potency,[3],inactive
same,Potency,[19],70.2 µM (active)
same,Potency,[5],inactive
same,Potency,[8],70.2 µM (active)
same,Potency,[10],78.8 µM (active)
same,Potency,[11],inactive
same,Potency,[13],inactive
same,Potency,[14],inactive
same,Potency,[15],70.2 µM (active)
same,Potency,[18],inactive
same,Potency,[20],inactive
CC1(C)[C@H](C=C(Cl)Cl)[C@@H]1C(=O)O[C@@H](C#N)c1cccc(Oc2ccccc2)c1,Potency,[1],inactive
same,Potency,[2],inactive
same,max response,[19],0.601% (inactive)
same,Potency,[4],inactive
same,Potency,[5],inactive
same,Potency,[6],inactive
same,Potency,[7],inactive
same,Potency,[8],inactive
same,Potency,[9],inactive
same,Potency,[10],inactive
same,Potency,[11],inactive
same,Potency,[12],inactive
same,Potency,[13],inactive
same,Potency,[14],inactive
same,Potency,[15],inactive
same,Potency,[16],inactive
same,Potency,[17],inactive
Cc1ccccc1C(=O)Nc1cccc(OC(C)C)c1,Potency,[1],inactive
same,Potency,[2],inactive
same,Potency,[3],inactive
same,Potency,[4],inactive
same,Potency,[5],inactive
same,Potency,[6],inactive
same,Potency,[7],inactive
same,Potency,[8],inactive
same,Potency,[9],inactive
same,Potency,[10],inactive
same,Potency,[11],inactive
same,Potency,[12],inactive
same,Potency,[14],inactive
same,Potency,[16],inactive
same,Potency,[17],inactive
same,Potency,[18],inactive
same,Potency,[20],inactive
O=C(O)COc1ccc(Cl)cc1,Potency,[1],inactive
same,Potency,[2],inactive
same,max response,[19],0.692% (inactive)
same,Potency,[4],inactive
same,Potency,[5],inactive
same,Potency,[6],inactive
same,Potency,[7],inactive
same,Potency,[8],inactive
same,Potency,[9],inactive
same,Potency,[10],inactive
same,Potency,[11],inactive
same,Potency,[12],inactive
same,Potency,[13],inactive
same,Potency,[14],inactive
same,Potency,[15],inactive
same,Potency,[16],inactive
same,Potency,[17],inactive
same,Potency,[18],inactive
same,Potency,[20],inactive
C=CC(=O)NCNC(=O)C=C,Potency,[1],inactive
same,Potency,[2],inactive
same,Potency,[3],inactive
same,Potency,[4],inactive
same,Potency,[5],inactive
same,Potency,[7],inactive
same,Potency,[9],inactive
same,Potency,[10],inactive
same,Potency,[11],inactive
same,Potency,[12],inactive
same,Potency,[14],inactive
same,Potency,[15],inactive
same,Potency,[17],inactive
same,Potency,[18],inactive
same,Potency,[20],inactive
COC(=O)C(Cl)C(=O)OC,Potency,[1],inactive
same,Potency,[2],inactive
same,max response,[19],-20.1% (inactive)
same,Potency,[4],inactive
same,Potency,[5],inactive
same,Potency,[6],inactive
same,Potency,[7],inactive
same,Potency,[8],inactive
same,Potency,[9],inactive
same,Potency,[10],inactive
same,Potency,[11],inactive
same,Potency,[12],inactive
same,Potency,[13],inactive
same,Potency,[14],inactive
same,Potency,[15],inactive
same,Potency,[16],inactive
same,Potency,[17],inactive
same,Potency,[18],inactive
same,Potency,[20],inactive
CC/C(=N\OC/C=C/Cl)C1=C(O)CC(C2CCOCC2)CC1=O (configuration not stated),Potency,[1],inactive
same,Potency,[2],inactive
same,Potency,[3],inactive
same,max response,[19],0.456% (inactive)
same,Potency,[4],inactive
same,Potency,[5],inactive
same,Potency,[7],inactive
same,Potency,[8],inactive
same,Potency,[9],inactive
same,Potency,[10],inactive
same,Potency,[11],inactive
same,Potency,[12],inactive
same,Potency,[13],inactive
same,Potency,[14],inactive
same,Potency,[15],inactive
same,Potency,[17],inactive
same,Potency,[18],inactive
same,Potency,[20],inactive
CCn1cc[n+](C)c1,Potency,[1],inactive
same,Potency,[2],inactive
same,Potency,[19],1.56 µM (active)
same,max response,[19],0.829% (inactive) [middle of 11 runs]
same,Potency,[4],inactive
same,Potency,[5],inactive
same,Potency,[6],inactive
same,Potency,[7],inactive
same,Potency,[8],inactive and 55.5 µM (active)
same,Potency,[9],inactive
same,Potency,[10],inactive
same,Potency,[11],inactive
same,Potency,[12],inactive
same,Potency,[13],inactive
same,Potency,[14],inactive
same,Potency,[15],inactive and 1.75 µM (active)
same,Potency,[16],inactive
same,Potency,[17],inactive
same,Potency,[18],inactive
O=Cc1ccc2c(c1)OCO2,Potency,[1],inactive
same,Potency,[2],inactive
same,Potency,[3],inactive
same,max response,[19],0.0881% (inactive)
same,Potency,[4],inactive
same,Potency,[5],inactive
same,Potency,[7],inactive
same,Potency,[8],inactive
same,Potency,[9],inactive
same,Potency,[10],inactive
same,Potency,[11],inactive
same,Potency,[12],inactive
same,Potency,[13],inactive
same,Potency,[14],inactive
same,Potency,[15],inactive
same,Potency,[16],inactive
same,Potency,[17],inactive
same,Potency,[18],inactive
same,Potency,[20],inactive
